The record followed here is PubChem BioAssay (EPA / NIEHS).

Calls of active or inactive are those of the source. The calls were made as follows, unless noted: active = hit-call score of the fitted dose curve at least 0.9, where 1 is the maximum; inactive = score below 0.9.

Broadly, the AC50 is the concentration at which the activity in the assay is half-maximal.

Read-out in assay [1]: Protein phosphatase 2A (PPP2R4), PTPA (gene 5524)
The experiment in a line: LTEA_HepaRG_PPP2R4: Life Technologies and Expression Analysis (LTEA) Assay for Protein phosphatase 2A (PPP2R4) using HepaRG (AID 2283522). The note with it: mRNA level, 48 h; actives raise or lower the signal. Put shortly: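 HepaRG, 48 h exposure, 8-pt half-log series from 100 uM, 0.5% DMSO vehicle, duplicates. Readout: PPP2R4 mRNA, Fluidigm qRT-PCR, housekeeping-normalized. Bidirectional curve fit vs DMSO baseline.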

Read-out in assay [2]: Phosphatase and tensin (PTEN), PTEN (gene 5728)
Kind of assay: LTEA_HepaRG_PTEN: Life Technologies and Expression Analysis (LTEA) Assay for Phosphatase and tensin (PTEN) using HepaRG (AID 2283523). The note with it: mRNA level, 48 h; actives raise or lower the signal. An outline of the steps: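 Expression of PTEN is quantified in the human liver line HepaRG following two days of dosing (top concentration 100 uM, half-log dilutions, 0.5% DMSO). Values derive from bidirectional curve fitting relative to DMSO controls.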

Read-out in assay [3]: solute carrier (SLC22A1), SLC22A1 (gene 6580)
The experiment in a line: LTEA_HepaRG_SLC22A1: Life Technologies and Expression Analysis (LTEA) Assay for solute carrier (SLC22A1) using HepaRG (AID 2283524).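 As to AC50: differentiated human HepaRG liver cells in serum-free induction medium.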 The note with it: mRNA level, 48 h; actives raise or lower the signal. An outline of the steps: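 Transcript induction or suppression of SLC22A1 in human HepaRG cultures is scored after 48 h chemical treatment, with DMSO (0.5%) as baseline for bidirectional fitting. Concentrations span eight half-log points topping at 100 uM.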

Read-out in assay [4]: Pyruvate Dehydrogenase Kinase 4 (PDK4), PDK4 (gene 5166)
Kind of assay: LTEA_HepaRG_PDK4: Life Technologies and Expression Analysis (LTEA) Assay for Pyruvate Dehydrogenase Kinase 4 (PDK4) using HepaRG (AID 2283525). The settings on record: mRNA level, 48 h; actives raise or lower the signal. Put shortly:
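Eight-point, half-log concentration series (max 100 uM, 0.5% DMSO) applied to differentiated HepaRG cells for 48 h in duplicate. Endpoint: PDK4 mRNA induction or repression by qRT-PCR against DMSO baseline.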

Read-out in assay [5]: NAD(P)H dehydrogenase [quinone] 1 (NQO1), NQO1 (gene 1728)
Kind of assay: LTEA_HepaRG_NQO1: Life Technologies and Expression Analysis (LTEA) Assay for NAD(P)H dehydrogenase [quinone] 1 (NQO1) using HepaRG (AID 2283526). The note with it: mRNA level, 48 h; actives raise or lower the signal. Put shortly:
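qRT-PCR read-out (Fluidigm TaqMan), normalized to three housekeeping genes, after 48 h chemical exposure of HepaRG cells. Concentrations: eight points, top 100 uM, half-log steps, 0.5% DMSO vehicle. Gain or loss of signal fitted relative to DMSO.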

Read-out in assay [6]: Nuclear factor erythroid 2-related factor 2 (Homo sapiens) (UniProt Q16236)
Kind of assay: LTEA_HepaRG_NFE2L2: Life Technologies and Expression Analysis (LTEA) Assay for Nuclear factor erythroid 2-related factor 2 (NFE2L2) Transcription Factor using HepaRG (AID 2283527).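 As to outcome: TaqMan qRT-PCR transcript level normalised to ACTB GAPDH and POLR2A housekeeping genes.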 The settings on record: mRNA level, 48 h; actives raise or lower the signal. Put shortly:
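Human liver HepaRG line treated in duplicate for 48 h with an eight-point series topping at 100 uM. Gene expression of NFE2L2 by qRT-PCR, bidirectionally fitted against the vehicle control.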

Read-out in assay [7]: succinate dehydrogenase complex iron sulfur subunit B (SDHB), SDHB (gene 6390)
The experiment in a line: LTEA_HepaRG_SDHB: Life Technologies and Expression Analysis (LTEA) Assay for succinate dehydrogenase complex iron sulfur subunit B (SDHB) using HepaRG (AID 2283528). The note with it: mRNA level, 48 h; actives raise or lower the signal. Put shortly: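 HepaRG, 48 h exposure, 8-pt half-log series from 100 uM in 0.5% DMSO, duplicates. Readout: SDHB mRNA by Fluidigm qRT-PCR vs housekeeping genes; bidirectional fit relative to DMSO.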

Read-out in assay [8]: Signal transducer and activator of transcription 3 (Homo sapiens) (UniProt P40763)
Kind of assay: LTEA_HepaRG_STAT3: Life Technologies and Expression Analysis (LTEA) Assay for Signal transducer and activator of transcription (STAT3) using HepaRG (AID 2283529). The settings on record: mRNA level, 48 h; actives raise or lower the signal. Put shortly:
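In this transcriptional endpoint, HepaRG cultures receive test chemicals at up to 100 uM for 48 h, tested in duplicate. STAT3 mRNA is normalized to ACTB, GAPDH and POLR2A.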

Read-out in assay [9]: solute carrier (SLCO1B1), SLCO1B1 (gene 10599)
Kind of assay: LTEA_HepaRG_SLCO1B1: Life Technologies and Expression Analysis (LTEA) Assay for solute carrier (SLCO1B1) using HepaRG (AID 2283530). The settings on record: mRNA level, 48 h; actives raise or lower the signal. Put shortly:
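SLCO1B1 transcript levels were quantified by TaqMan qRT-PCR using three housekeeping genes for normalization. This followed 48 h chemical exposure (100 uM top, half-log, 8 points, 0.5% DMSO) of HepaRG liver cells, with gain or loss fitted relative to DMSO.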

Read-out in assay [10]: sulfotransferase 2A1 (SULT2A1), SULT2A1 (gene 6822)
Kind of assay: LTEA_HepaRG_SULT2A1: Life Technologies and Expression Analysis (LTEA) Assay for sulfotransferase 2A1 (SULT2A1) using HepaRG (AID 2283531). The note with it: mRNA level, 48 h; actives raise or lower the signal. An outline of the steps: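 Expression change of SULT2A1, by qRT-PCR with three housekeeping-gene normalization, was scored bidirectionally versus DMSO. Cells: differentiated HepaRG, dosed in duplicate for 48 h across 8 points, highest 100 µM, half-log dilution, 0.5% DMSO.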

Read-out in assay [11]: Transforming Growth Factor (TGFA), TGFA (gene 7039)
The experiment in a line: LTEA_HepaRG_TGFA: Life Technologies and Expression Analysis (LTEA) Assay for Transforming Growth Factor (TGFA) using HepaRG (AID 2283532). The note with it: mRNA level, 48 h; actives raise or lower the signal. An outline of the steps: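 Gene expression of TGFA was quantified by qRT-PCR after human HepaRG cells were treated for 48 h with test chemicals (eight concentrations, highest 100 uM, 0.5% DMSO). Activity in either direction was fitted relative to DMSO.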

Read-out in assay [12]: Transforming Growth Factor (TGFB1), TGFB1 (gene 7040)
The experiment in a line: LTEA_HepaRG_TGFB1: Life Technologies and Expression Analysis (LTEA) Assay for Transforming Growth Factor (TGFB1) Transporter using HepaRG (AID 2283533). The note with it: mRNA level, 48 h; actives raise or lower the signal. Put shortly:
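TGFB1 transcript measured by qRT-PCR with normalisation to three housekeeping genes (ACTB, GAPDH, POLR2A); human HepaRG line treated in duplicate for 48 hr with an 8-point series topping at 100 uM, 0.5% DMSO vehicle, bidirectionally fitted.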

Read-out in assay [13]: TIMP1, TIMP1 (gene 7076)
The experiment in a line: LTEA_HepaRG_TIMP1: Life Technologies and Expression Analysis (LTEA) Assay for TIMP1 using HepaRG (AID 2283534). The settings on record: mRNA level, 48 h; actives raise or lower the signal. An outline of the steps:
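Bidirectional change in TIMP1 transcript versus 0.5% DMSO, measured by TaqMan qRT-PCR with three housekeeping genes for normalization. HepaRG human liver cells dosed 48 h in duplicate, top concentration 100 uM with half-log dilutions.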

Read-out in assay [14]: Tumor necrosis factor receptor 1 (TNFRSF1A), TNFRSF1A (gene 7132)
The experiment in a line: LTEA_HepaRG_TNFRSF1A: Life Technologies and Expression Analysis (LTEA) Assay for Tumor necrosis factor receptor 1 (TNFRSF1A) using HepaRG (AID 2283535). The settings on record: mRNA level, 48 h; actives raise or lower the signal. Put shortly: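 mRNA measured by qRT-PCR (TaqMan, Fluidigm arrays) against ACTB/GAPDH/POLR2A housekeepers after 48 h chemical exposure of HepaRG cells. Top concentration 100 uM, half-log 8-point series, duplicates; vehicle 0.5% DMSO, both fit directions.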

Read-out in assay [15]: Thyroid Hormone Responsive (THRSP), THRSP (gene 7069)
Kind of assay: LTEA_HepaRG_THRSP: Life Technologies and Expression Analysis (LTEA) Assay for Thyroid Hormone Responsive (THRSP) using HepaRG (AID 2283536). The settings on record: mRNA level, 48 h; actives raise or lower the signal. Put shortly: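 Cell model: human HepaRG, approx. 100,000 cells/well, 0.5% DMSO vehicle. Exposure lasts 48 h; phenobarbital 1 mM serves as induction positive control. Gene expression is measured by qRT-PCR against three endogenous control genes.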

Read-out in assay [16]: UDP glucuronosyltransferase (UGT1A1), UGT1A1 (gene 54658)
Kind of assay: LTEA_HepaRG_UGT1A1: Life Technologies and Expression Analysis (LTEA) Assay for UDP glucuronosyltransferase (UGT1A1) using HepaRG (AID 2283538). The settings on record: mRNA level, 48 h; actives raise or lower the signal. Put shortly: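 HepaRG, 48 h chemical exposure (top 100 uM, half-log 8-pt, 0.5% DMSO vehicle), duplicate wells; qRT-PCR (TaqMan, Fluidigm array) for UGT1A1 mRNA, housekeeping-normalized; bidirectional curve fit vs DMSO baseline.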

Read-out in assay [17]: UDP glucuronosyltransferase (UGT1A6), UGT1A6 (gene 54578)
Kind of assay: LTEA_HepaRG_UGT1A6: Life Technologies and Expression Analysis (LTEA) Assay for UDP glucuronosyltransferase (UGT1A6) using HepaRG (AID 2283539). The note with it: mRNA level, 48 h; actives raise or lower the signal. An outline of the steps: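 Expression was quantified by TaqMan qRT-PCR on Fluidigm arrays with ACTB/GAPDH/POLR2A normalization and bidirectional fitting against 0.5% DMSO. HepaRG cells (~100,000/well) were treated in duplicate for 48 h at eight half-log concentrations up to 100 uM in serum-free induction medium.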

Read-out in assay [18]: X-box binding protein 1 (XBP1), XBP1 (gene 7494)
Kind of assay: LTEA_HepaRG_XBP1: Life Technologies and Expression Analysis (LTEA) Assay for X-box binding protein 1 (XBP1) using HepaRG (AID 2283540). The settings on record: mRNA level, 48 h; actives raise or lower the signal. Put shortly:
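XBP1 transcript by qRT-PCR (housekeeping-normalized: ACTB, GAPDH, POLR2A) after 48 h chemical treatment of HepaRG cells, 8-point half-log series topping at 100 uM, vehicle 0.5% DMSO. Gain and loss of signal fitted relative to DMSO.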

Assay [19] can be described thus: LTEA_HepaRG_LDH_cytotoxicity: Cytotoxicity Assessment in the Life Technologies and Expression Analysis (LTEA) Assay (AID 2283563; active = hit-call score of the fitted dose curve at least 0.9, where 1 is the maximum). Put shortly: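 LDH release into culture medium read after 48 h chemical treatment of HepaRG cells. Duplicate wells, eight-point half-log series topping at 100 uM, 0.5% DMSO vehicle and baseline.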
Read-out in assay [20]: Cellular tumor antigen p53 (Homo sapiens) (UniProt P04637)
Kind of assay: LTEA_HepaRG_TP53: Life Technologies and Expression Analysis (LTEA) Assay for Tumor Protein P53 (TP53) using HepaRG (AID 2283537). The settings on record: mRNA level, 48 h; actives raise or lower the signal. An outline of the steps:
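HepaRG, 48 h exposure, top 100 uM, half-log 8-point, 0.5% DMSO vehicle, duplicates. Read: TP53 mRNA by TaqMan qRT-PCR, normalised to ACTB/GAPDH/POLR2A; bidirectional fit vs DMSO.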

Signal transducer and activator of transcription 3 (Homo sapiens), sequence (P40763 whole entry, looked up): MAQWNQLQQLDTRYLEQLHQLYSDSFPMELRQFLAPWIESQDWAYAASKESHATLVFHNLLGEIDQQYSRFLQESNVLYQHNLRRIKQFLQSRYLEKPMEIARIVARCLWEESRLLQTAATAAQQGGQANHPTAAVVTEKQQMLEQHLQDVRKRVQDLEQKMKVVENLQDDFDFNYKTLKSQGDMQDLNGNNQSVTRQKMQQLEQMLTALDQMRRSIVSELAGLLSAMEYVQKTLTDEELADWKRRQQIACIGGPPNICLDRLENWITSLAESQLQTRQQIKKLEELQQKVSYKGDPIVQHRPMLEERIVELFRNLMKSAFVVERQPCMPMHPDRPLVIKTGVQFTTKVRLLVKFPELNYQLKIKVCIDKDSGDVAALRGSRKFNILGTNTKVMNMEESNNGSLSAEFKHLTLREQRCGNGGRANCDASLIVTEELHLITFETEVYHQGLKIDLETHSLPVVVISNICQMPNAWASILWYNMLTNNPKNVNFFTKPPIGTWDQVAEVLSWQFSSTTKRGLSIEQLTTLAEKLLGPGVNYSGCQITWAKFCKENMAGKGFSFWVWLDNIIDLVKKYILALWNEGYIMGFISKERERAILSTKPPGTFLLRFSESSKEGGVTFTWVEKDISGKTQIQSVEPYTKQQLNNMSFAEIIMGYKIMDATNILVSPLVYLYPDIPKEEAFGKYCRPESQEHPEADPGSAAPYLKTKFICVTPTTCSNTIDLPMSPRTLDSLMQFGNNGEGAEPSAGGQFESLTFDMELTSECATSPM
Nuclear factor erythroid 2-related factor 2 (Homo sapiens), sequence (Q16236 whole entry, looked up): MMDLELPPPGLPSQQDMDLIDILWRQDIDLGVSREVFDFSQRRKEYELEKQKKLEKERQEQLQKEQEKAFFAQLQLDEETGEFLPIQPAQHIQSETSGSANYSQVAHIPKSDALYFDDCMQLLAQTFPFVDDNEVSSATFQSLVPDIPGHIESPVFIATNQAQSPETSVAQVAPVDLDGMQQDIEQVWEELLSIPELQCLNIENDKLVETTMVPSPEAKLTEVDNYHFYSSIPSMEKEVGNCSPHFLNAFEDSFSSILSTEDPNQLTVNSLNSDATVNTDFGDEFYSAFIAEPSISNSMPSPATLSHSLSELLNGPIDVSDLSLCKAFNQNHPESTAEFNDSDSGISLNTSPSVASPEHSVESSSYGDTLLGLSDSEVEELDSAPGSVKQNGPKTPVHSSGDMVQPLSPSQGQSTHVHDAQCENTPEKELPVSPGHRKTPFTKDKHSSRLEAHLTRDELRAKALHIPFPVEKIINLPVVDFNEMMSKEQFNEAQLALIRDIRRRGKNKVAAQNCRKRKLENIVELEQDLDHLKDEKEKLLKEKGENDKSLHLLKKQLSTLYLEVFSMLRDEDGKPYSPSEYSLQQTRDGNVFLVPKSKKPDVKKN
Cellular tumor antigen p53 (Homo sapiens), sequence (P04637 whole entry, looked up): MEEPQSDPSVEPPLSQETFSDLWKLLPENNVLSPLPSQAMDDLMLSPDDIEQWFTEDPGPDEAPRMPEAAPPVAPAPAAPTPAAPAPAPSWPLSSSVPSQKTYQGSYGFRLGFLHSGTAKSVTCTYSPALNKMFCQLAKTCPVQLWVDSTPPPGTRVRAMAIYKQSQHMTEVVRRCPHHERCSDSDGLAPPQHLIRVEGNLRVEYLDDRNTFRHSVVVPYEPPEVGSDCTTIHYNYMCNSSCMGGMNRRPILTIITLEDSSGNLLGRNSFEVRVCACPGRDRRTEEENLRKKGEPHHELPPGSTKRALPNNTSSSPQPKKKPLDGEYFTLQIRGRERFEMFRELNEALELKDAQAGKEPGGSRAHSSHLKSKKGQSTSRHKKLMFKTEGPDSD

Turning to `CNc1cnn(-c2cccc(C(F)(F)F)c2)c(=O)c1Cl`, the molecule was called inactive in [1], in [2], in [4], in assay [5], in [7] and in assay [8]. Also, the molecule was called inactive in assay [9], in [10], in assay [11], in [12], in assay [13] and in assay [14]. Besides, the outcome in assay [15], in [17], in assay [18] and in assay [19] was inactive. For the same molecule, the figures for the AC50 in assay [3], in assay [6] and in [16] were 50 µM (active), 9.92 µM (active) and 16.1 µM (active), respectively.
Take `CCOP(=S)(OCC)Oc1cc(C)nc(C(C)C)n1`: the molecule was called inactive in assay [1], in assay [2], in [3], in assay [4], in assay [5] and in [6]. Further, the result in assay [7], in assay [8], in [9], in assay [10], in assay [11] and in [12] was inactive. The molecule was called inactive in assay [13], in assay [14], in assay [17], in assay [18] and in assay [19]. Besides, the results for the AC50 in [15] and in [16] were 73.3 µM (active) and 10.5 µM (active), respectively.
On to `CSc1nc(NC(C)C)nc(NC(C)C)n1`, for which the outcome in [1], in assay [2], in assay [4], in [5], in [6] and in [7] was inactive. For the same molecule, the molecule was classed as inactive in assay [8], in [11], in assay [12], in assay [13], in [14] and in [20]. Moreover, the call in assay [17] and in assay [19] was inactive. The AC50 in [3] is 34.4 µM (active); in [9], 50 µM (active); in [10], 84.9 µM (active); in assay [15], 76.7 µM (active); in assay [16], 2.47 µM (active); in assay [18], 50 µM (active).
